From PubChem BioAssay (NCI) come the findings set out here.

Structures are written as SMILES. Compounds without any hit were thinned out: in the full panel of roughly 79,000, 15% have a hit. Unmarked numbers belong to inactive results. The source made the active and inactive calls. Cut-off read from the data, not from the text of the source: active = growth inhibition above about 70%; inactive = the rest.

The nature of assay [1]: NCI Yeast Anticancer Drug Screen. Data for the rad50 strain (AID 155).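 Note: 0% = growth of vehicle-only cultures of the same strain.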 The note with it: S. cerevisiae rad50 strain growth inhibition, stronger effect = higher value. Summed up: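 A DNA repair-deficient yeast mutant serves as the test organism; compound-induced growth inhibition is calculated against vehicle-treated cells.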
Assay [2] in a line: NCI Yeast Anticancer Drug Screen. Data for the mec2-1 strain (AID 157). The note with it: S. cerevisiae mec2-1 strain, stronger effect = higher value. Summed up:
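Strain: mec2-1 (DNA repair/cell cycle alteration). Compound exposure, then growth measured; inhibition expressed relative to vehicle.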

A short description of assay [3]: NCI Yeast Anticancer Drug Screen. Data for the sgs1 mgt1 strain (AID 161).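 Note: 0% = growth of cultures given vehicle only.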 The note with it: S. cerevisiae sgs1 mgt1 strain, stronger effect = higher value. Summed up:
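Mutant yeast exposed to compound; growth scored against vehicle-only wells.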

Assay [4] is described as follows: NCI Yeast Anticancer Drug Screen. Data for the cln2 rad14 strain (AID 165).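 Note: 0% = growth equal to vehicle treated cultures.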 The note with it: S. cerevisiae cln2 rad14 strain, stronger effect = higher value. The method in brief:
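Compounds are applied to the cln2 rad14 yeast strain, and growth is then compared with that of vehicle-treated cultures to give inhibition.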

A short description of assay [5]: NCI Yeast Anticancer Drug Screen. Data for the bub3 strain (AID 167). The note with it: S. cerevisiae bub3 mutant strain, stronger effect = higher value. The method in brief: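 Inhibition values come from growth of compound-treated mutant yeast normalised to vehicle-treated controls.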
Assay [6] can be described thus: NCI Yeast Anticancer Drug Screen. Data for the mlh1 rad18 strain (AID 175). The conditions noted are these: S. cerevisiae mlh1 rad18 strain growth inhibition, stronger effect = higher value. The method in brief:
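Read-out is yeast growth inhibition, calculated against vehicle-only controls. The compound was applied to a strain engineered with DNA damage repair alterations.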

Where [7] appears, read: at 5.0 µM (retest, dose inferred, filed as 0.5).
Setting [8] is: at 50.0 µM (retest, dose inferred, filed as 5.0).

On to `CC(=O)Oc1cccc2c(OC(C)=O)cccc12`, for which the growth inhibition is -8% in assay [1] (setting [7]); 87% (active) in assay [1] (setting [8]); 69.2% in assay [1] (at 50.0 µM); -19% in assay [2] (setting [7]); 91% (active) in assay [2] (setting [8]); 39.8% in assay [2] (at 50.0 µM). For the same compound, the growth inhibition in assay [3] (setting [7]) was -9%; in assay [3] (setting [8]) it was 53%; in assay [3] (at 50.0 µM), 70.8% (active); in assay [4] (setting [7]), -8%; in assay [4] (setting [8]), 34%; in assay [4] (at 50.0 µM), 26.9%. For the same compound, the growth inhibition is -32% in assay [5] (setting [7]); 92% (active) in assay [5] (setting [8]); 58.2% in assay [5] (at 50.0 µM); -6% in assay [6] (setting [7]); 89% (active) in assay [6] (setting [8]); 65.6% in assay [6] (at 50.0 µM).

Take `O=C(O)c1ccc(Br)cc1C(=O)c1ccccc1`: the growth inhibition in assay [1] (setting [7]) was -18%; in assay [1] (setting [8]) it was -15%; in assay [1] (at 50.0 µM), 1.15%; in assay [2] (setting [7]), -19%; in assay [2] (setting [8]), 10%; in assay [2] (at 50.0 µM), 9.45%. In addition, the growth inhibition was -2% in assay [3] (setting [7]); 1% in assay [3] (setting [8]); -3.3% in assay [3] (at 50.0 µM); 31% in assay [4] (setting [7]); -38% in assay [4] (setting [8]); 11.8% in assay [4] (at 50.0 µM). The growth inhibition was 8% in assay [5] (setting [7]); -18% in assay [5] (setting [8]); 6.35% in assay [5] (at 50.0 µM); -11% in assay [6] (setting [7]); 6% in assay [6] (setting [8]); -20.4% in assay [6] (at 50.0 µM).

`CCOC(=O)C(=Cc1ccc(OC)cc1)C(=O)OCC`: the growth inhibition is 0% in assay [1] (setting [7]); 62% in assay [1] (setting [8]); 39.6% in assay [1] (at 50.0 µM); -1% in assay [2] (setting [7]); 70% (active) in assay [2] (setting [8]); 52.4% in assay [2] (at 50.0 µM). In addition, the growth inhibition in assay [3] (setting [7]) was -3%; in assay [3] (setting [8]) it was 65%; in assay [3] (at 50.0 µM), 55.6%; in assay [4] (setting [7]) it was 1%; in assay [4] (setting [8]) it was 57%; in assay [4] (at 50.0 µM) it was 5.95%. Further, the growth inhibition in assay [5] (setting [7]) is 18%; in assay [5] (setting [8]), 86% (active); in assay [5] (at 50.0 µM), 68.8%; in assay [6] (setting [7]), -1%; in assay [6] (setting [8]), 77% (active); in assay [6] (at 50.0 µM), 66.5%.

Take `CCOc1ccc(N=Nc2ccccc2)cc1`: the growth inhibition in assay [1] (setting [7]) was -11%; in assay [1] (setting [8]), -58%; in assay [1] (at 50.0 µM), 1.8%; in assay [2] (setting [7]), -25%; in assay [2] (setting [8]), -35%; in assay [2] (at 50.0 µM) it was 37.1%. Moreover, the growth inhibition in assay [3] (setting [7]) is -8%; in assay [3] (setting [8]), -39%; in assay [3] (at 50.0 µM) it was -19.8%; in assay [4] (setting [7]), 0%; in assay [4] (setting [8]), -27%; in assay [4] (at 50.0 µM), 38%. The growth inhibition was -13% in assay [5] (setting [7]); -39% in assay [5] (setting [8]); -12.6% in assay [5] (at 50.0 µM); -9% in assay [6] (setting [7]); -49% in assay [6] (setting [8]); -11.9% in assay [6] (at 50.0 µM).

`CN(C)/N=N/c1nc(Cc2ccccc2)[nH]c1C(N)=O`: the growth inhibition in assay [1] (setting [7]) was 98% (active); in assay [1] (setting [8]), 98% (active); in assay [1] (at 50.0 µM) it was 98.5% (active); in assay [2] (setting [7]), 16%; in assay [2] (setting [8]), 99% (active); in assay [2] (at 50.0 µM) it was 94.6% (active). The growth inhibition in assay [3] (setting [7]) is 38%; in assay [3] (setting [8]), 99% (active); in assay [3] (at 50.0 µM) it was 99.2% (active); in assay [4] (setting [7]), 29%; in assay [4] (setting [8]) it was 99% (active); in assay [4] (at 50.0 µM) it was 92.9% (active). Besides, the growth inhibition in assay [5] (setting [7]) was 67%; in assay [5] (setting [8]) it was 99% (active); in assay [5] (at 50.0 µM), 96.5% (active); in assay [6] (setting [7]), 99% (active); in assay [6] (setting [8]), 99% (active); in assay [6] (at 50.0 µM) it was 98.8% (active).

For the compound `COc1ccc(-c2nc3c(C(=O)NCCN(C)C)cccc3c3ccccc23)cc1`, the growth inhibition was 14% in assay [1] (setting [7]); 42% in assay [1] (setting [8]); 70.5% (active) in assay [1] (at 50.0 µM); 17% in assay [2] (setting [7]); 9% in assay [2] (setting [8]); 56% in assay [2] (at 50.0 µM). In addition, the growth inhibition was -12% in assay [3] (setting [7]); 55% in assay [3] (setting [8]); 13.9% in assay [3] (at 50.0 µM); 3% in assay [4] (setting [7]); 37% in assay [4] (setting [8]); 0.85% in assay [4] (at 50.0 µM). Further, the growth inhibition in assay [5] (setting [7]) was 8%; in assay [5] (setting [8]), 54%; in assay [5] (at 50.0 µM) it was -15.3%; in assay [6] (setting [7]), 10%; in assay [6] (setting [8]), 37%; in assay [6] (at 50.0 µM), 89.5% (active).

In the case of `Oc1ccc(CCCCCc2ccc(O)cc2)cc1`, the growth inhibition in assay [1] (setting [7]) was 4%; in assay [1] (setting [8]), 99% (active); in assay [1] (at 50.0 µM) it was 99.5% (active); in assay [2] (setting [7]), 15%; in assay [2] (setting [8]), 100% (active); in assay [2] (at 50.0 µM), 99.6% (active). The growth inhibition in assay [3] (setting [7]) is 17%; in assay [3] (setting [8]), 100% (active); in assay [3] (at 50.0 µM) it was 99.7% (active); in assay [4] (setting [7]), 1%; in assay [4] (setting [8]) it was 99% (active); in assay [4] (at 50.0 µM), 99.2% (active). The growth inhibition in assay [5] (setting [7]) was 13%; in assay [5] (setting [8]) it was 100% (active); in assay [5] (at 50.0 µM), 99.6% (active); in assay [6] (setting [7]) it was 7%; in assay [6] (setting [8]), 99% (active); in assay [6] (at 50.0 µM) it was 99.5% (active).

Take `CC(=O)OC1CCC2(C)C(C1)C(OC(C)=O)CC1C3CCC(c4cccc(=O)o4)C3(C)CCC12` (stereo not given): the growth inhibition was 2% in assay [1] (setting [7]); 64% in assay [1] (setting [8]); 85.1% (active) in assay [1] (at 50.0 µM); 11% in assay [2] (setting [7]); 84% (active) in assay [2] (setting [8]); 86.7% (active) in assay [2] (at 50.0 µM). Further, the growth inhibition in assay [3] (setting [7]) is 17%; in assay [3] (setting [8]), 72% (active); in assay [3] (at 50.0 µM), 84.8% (active); in assay [4] (setting [7]), 5%; in assay [4] (setting [8]), 76% (active); in assay [4] (at 50.0 µM) it was 84.9% (active). In addition, the growth inhibition is -2% in assay [5] (setting [7]); 79% (active) in assay [5] (setting [8]); 81.2% (active) in assay [5] (at 50.0 µM); -6% in assay [6] (setting [7]); 66% in assay [6] (setting [8]); 85% (active) in assay [6] (at 50.0 µM).

With `Cc1ccc(Cl)cc1NC(=O)N(C)CCOC(=O)Nc1cccc(Cl)c1`, the growth inhibition in assay [1] (setting [7]) is 32%; in assay [1] (setting [8]) it was 95% (active); in assay [1] (at 50.0 µM), 88.7% (active); in assay [2] (setting [7]), 31%; in assay [2] (setting [8]), 97% (active); in assay [2] (at 50.0 µM), 91% (active). The growth inhibition is 41% in assay [3] (setting [7]); 97% (active) in assay [3] (setting [8]); 92.9% (active) in assay [3] (at 50.0 µM); 22% in assay [4] (setting [7]); 97% (active) in assay [4] (setting [8]); 90% (active) in assay [4] (at 50.0 µM). Besides, the growth inhibition in assay [5] (setting [7]) was 23%; in assay [5] (setting [8]), 94% (active); in assay [5] (at 50.0 µM), 92.3% (active); in assay [6] (setting [7]), 41%; in assay [6] (setting [8]) it was 98% (active); in assay [6] (at 50.0 µM), 90.5% (active).

As for `C[C@]12CC[C@H](O)CC1=CC[C@@H]1C2CC[C@]2(C)NC(=O)CCC12` (stereo not given in full), the growth inhibition in assay [1] (setting [7]) was -4%; in assay [1] (setting [8]), 0%; in assay [1] (at 50.0 µM), 46.9%; in assay [2] (setting [7]), 1%; in assay [2] (setting [8]), 4%; in assay [2] (at 50.0 µM), 40.8%. Also, the growth inhibition is -2% in assay [3] (setting [7]); 16% in assay [3] (setting [8]); 82.8% (active) in assay [3] (at 50.0 µM); 1% in assay [4] (setting [7]); 0% in assay [4] (setting [8]); 53% in assay [4] (at 50.0 µM). Also, the growth inhibition in assay [5] (setting [7]) was 3%; in assay [5] (setting [8]), 4%; in assay [5] (at 50.0 µM), 39.3%; in assay [6] (setting [7]) it was -3%; in assay [6] (setting [8]) it was 1%; in assay [6] (at 50.0 µM), 76% (active).
